The values below come from PubChem BioAssay (NCI).

Compounds without any hit were thinned out: in the full panel of roughly 83,000, 20% have a hit.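 Activity criterion: percent growth below 10, measured after cells in 96-well plates were exposed to a single compound concentration for 48 hours.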 The source made the active and inactive calls.

For this assay, the system named is MDA-MB-468 breast. The assay can be described thus: NCI-60 one-dose screen, 48 h (100 = growth as untreated, 0 = no growth, -100 = all killed). The settings on record: 10 µM unless noted.
As to `Clc1cccc(Cl)c1C1CSc2ccccc2N=C1c1ccccc1` (stereo unspecified), the growth is 80.3% (inactive).
In the case of `CCc1ccccc1-n1c(-c2ccc(Cl)cc2)cc(-c2ccc(Cl)cc2)c(C#N)c1=O`, the growth was 87.6% (inactive).
Next, `Cc1ccc(-c2nn(C)c(=O)c3noc(-c4ccc(C)cc4)c23)cc1`: 19.8% (inactive); `CCNc1ccc2ccccc2c1N=Nc1ccc(N=Nc2ccccc2)cc1`: 104% (inactive); `c1ccc(CN=C(NCc2ccccc2)NCc2ccccc2)cc1`: -14.8% (active).
As to `COc1cc(/C=C/C(=O)/C=C/c2cc(OC)c3c(c2)OCO3)cc2c1OCO2`, the growth is 76.2% (inactive).
Take `CSc1nc2ccccc2cc1/C=[N+](\[O-])c1ccccc1`: the growth is 88% (inactive).
The result for `O=C(NC(CSSCC(NC(=O)c1ccccc1)C(=O)O)C(=O)O)c1ccccc1` (stereo unspecified) reads 111% (inactive).
For `Cc1c(CC(=S)N2CCOCC2)nnn1-c1cccc(C(F)(F)F)c1`, the growth is 117% (inactive).
Consider `Cc1ccccc1C1CC(=O)c2ccccc2C1C` (stereo unspecified), for which the growth was 83% (inactive).
Next, `COc1cc(Cn2cc3c(c2)-c2onc(CO)c2CC3)cc(OC)c1OC`: 81.6% (inactive); `COc1cc(NS(=O)(=O)C(C)C)cc(-c2cc(-c3ccc(N4CCNCC4)cc3)cnc2N)c1`: 92.2% (inactive).
Consider `CC1=C(CCCOC(=O)NCCCl)C2=C(C)C3(CC3)[C@@](C)(O)C(=O)C2=C1`, for which the growth is -55% (active).
Take `CC(C)(C)[Si](C)(C)O[C@H]1C(=O)C=CN2CC=C[C@@H]12`: the growth was 99.4% [100 µM] (inactive).
Take `CC(=O)Nc1ccc(S(=O)(=O)N/N=C\c2ccc(Cl)c(Cl)c2)cc1`: the growth is 100% (inactive).
As for `IP(CCCCCCCCCCSc1n(Cc2ccc3ccccc3c2)c(-c2ccccc2)c(-c2ccccc2)[n+]1Cc1ccc2ccccc2c1)(c1ccccc1)(c1ccccc1)c1ccccc1`, the growth is -75.3% (active).
On to `Cn1cc(-c2nnc(N)nc2-c2c[nH]c3ccc(F)cc23)c2cc(F)ccc21`, for which the growth was -15.1% (active).
Consider `O=[N+]([O-])c1cccc(-c2nc3cc4nc5ccccc5[nH]c4cc3n2)c1`, for which the growth is 95.5% (inactive).
As to `CCN(CC)CCOc1ccc(C(=C(c2ccccc2)C2CCCC2)c2ccc(OCCN(CC)CC)cc2)cc1`, the growth was -77.5% (active).
The result for `COc1ccc(C(=O)C(=O)c2ccccc2)cc1` reads 101% (inactive); that for `O=C(OC(CO)C(=O)NC12CC3CC(CC(C3)C1)C2)c1ccc(Cl)cc1` (stereo unspecified), 95.3% (inactive); that for `CC(CNc1nc(Nc2ccc(Cl)c(Cl)c2)nc(C(Cl)(Cl)Cl)n1)N(C)C` (stereo unspecified), -43.3% (active).
In the case of `Cc1cc(O)c(C2=NN(c3ccc(S(N)(=O)=O)cc3)C(c3ccc(Cl)cc3)C2)c(C)c1Cl` (stereo unspecified), the growth is 43.7% (inactive).
As for `CS(=O)(=O)c1ccc(-c2nc3ccccn3c2/C=N/Nc2nc(-c3ccc(Br)cc3)cs2)cc1`, the growth is 102% (inactive).
For the molecule `C=CCn1c(SCC(=O)Nc2ccc(C(=O)/C=C/c3cc(OC)c(OC)c(OC)c3)cc2)nnc1-c1cc(-c2ccc(OC)cc2)nc2ccccc12`, the growth is 103% (inactive).
As for `CCCCCCCCN(CCCCCCCC)CCCCCCNc1cc(OC)cc2cccnc12`, the growth was 68.2% (inactive).
As for `COc1ccc2[nH]c(=O)c(/C=N/Nc3nc(-c4ccccc4)cs3)c(O)c2c1`, the growth is 87.6% (inactive).
For the molecule `CC(=O)OCCCCN1C=C/C(=C\C(=O)n2ccc3ccccc32)c2ccccc21`, the growth is 98.4% (inactive).
Turning to `Nc1c(C(=O)c2ccc(Br)cc2)oc2nc(-c3cnccn3)cc(-c3cccs3)c12`, the growth was 99.4% (inactive).
The result for `C=CCn1c(C)nc2cc(Nc3nc(N4CCCC4)nc4nc[nH]c34)ccc21` reads 51.1% (inactive).
In the case of `CC(=O)OCC(=O)[C@@]1(O)CC[C@H]2[C@@H]3CCC4=CC(=O)CC[C@]4(C)[C@@]3(F)[C@@H](O)C[C@@]21C`, the growth is 121% (inactive).
As to `O=S(=O)(NCCCNc1nccc(-c2c(-c3cccc(O)c3)nc3occn23)n1)c1ccc(F)cc1`, the growth is 100% (inactive).
Regarding `COc1cc(/C=C/C(=O)N2CCN(C(=O)c3cc(OC)c(OC)c(OC)c3)CC2)ccc1OCCCN1C(=O)c2cccc3cccc(c23)C1=O`, the growth is 102% (inactive).
As to `O=C(/C=C/c1ccccc1)c1ccc(-n2cc(CN3CCN(c4cc5c(cc4F)c(=O)c(C(=O)O)cn5C4CC4)CC3)nn2)cc1`, the growth is 66% (inactive).
On to `COc1cccc(CNc2nnc(C)c(C)n2)c1O`, for which the growth is 91.7% (inactive).
Turning to `O=C(Nc1ccc(Oc2ccc(Nc3nc4ccccc4s3)cc2)cc1)Nc1ccc(Cl)c(Cl)c1`, the growth is 8.01% (active).
